# Data as given in PubChem BioAssay AID588664 (The Scripps Research Institute Molecular Screening Center, 2011).
# The whole screen tested about 360,000 compounds, of which about 1,400 (0.39%) were called active. This excerpt belongs to a sample that is enriched for actives. Values without a mark were called inactive. Cut-off read from the data, not from the text of the source: active = inhibition above about 5% (passing the limit was not always enough); inactive = the rest.
# Target: Tyrosine-protein kinase ABL1 (Homo sapiens) + Ras and Rab interactor 1 (Homo sapiens) (UniProt P00519+Q13671)
# Assay: inhibitors of Rin1-Abl protein binding, primary screen, biochemical, TR-FRET (AID 588664)
# Details: at 7.35 µM, hits give high values
# Chain of Tyrosine-protein kinase ABL1 (Homo sapiens) + Ras and Rab interactor 1 (Homo sapiens) (P00519 whole entry, looked up): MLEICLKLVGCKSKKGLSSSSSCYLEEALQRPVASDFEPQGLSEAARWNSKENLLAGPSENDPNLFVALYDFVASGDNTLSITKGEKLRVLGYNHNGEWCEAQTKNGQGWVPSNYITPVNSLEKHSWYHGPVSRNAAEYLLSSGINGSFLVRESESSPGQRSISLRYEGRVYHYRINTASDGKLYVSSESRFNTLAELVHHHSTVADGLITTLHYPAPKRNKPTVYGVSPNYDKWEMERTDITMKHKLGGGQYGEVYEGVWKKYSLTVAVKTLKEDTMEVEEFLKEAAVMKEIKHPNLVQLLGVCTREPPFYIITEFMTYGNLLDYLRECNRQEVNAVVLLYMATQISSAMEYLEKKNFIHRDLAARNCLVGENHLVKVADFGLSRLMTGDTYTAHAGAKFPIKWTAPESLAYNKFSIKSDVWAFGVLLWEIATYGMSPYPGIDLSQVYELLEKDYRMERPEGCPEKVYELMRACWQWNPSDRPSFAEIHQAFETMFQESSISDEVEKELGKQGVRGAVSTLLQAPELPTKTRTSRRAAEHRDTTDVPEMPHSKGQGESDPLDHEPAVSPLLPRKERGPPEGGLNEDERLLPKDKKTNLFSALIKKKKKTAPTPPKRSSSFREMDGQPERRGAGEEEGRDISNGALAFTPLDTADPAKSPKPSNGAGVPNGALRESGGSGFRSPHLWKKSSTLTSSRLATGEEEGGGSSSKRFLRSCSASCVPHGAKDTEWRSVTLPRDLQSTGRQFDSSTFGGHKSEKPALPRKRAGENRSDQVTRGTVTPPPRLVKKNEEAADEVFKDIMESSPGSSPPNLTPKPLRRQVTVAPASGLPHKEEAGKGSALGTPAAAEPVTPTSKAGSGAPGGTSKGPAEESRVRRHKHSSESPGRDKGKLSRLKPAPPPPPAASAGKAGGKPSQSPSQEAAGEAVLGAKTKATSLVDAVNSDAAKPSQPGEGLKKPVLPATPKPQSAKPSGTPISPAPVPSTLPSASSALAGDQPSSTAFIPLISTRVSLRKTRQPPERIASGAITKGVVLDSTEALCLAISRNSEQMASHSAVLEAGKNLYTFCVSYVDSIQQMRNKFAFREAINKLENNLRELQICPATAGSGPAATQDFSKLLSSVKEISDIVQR
# Chain of Tyrosine-protein kinase ABL1 (Homo sapiens) + Ras and Rab interactor 1 (Homo sapiens) (Q13671 whole entry, looked up): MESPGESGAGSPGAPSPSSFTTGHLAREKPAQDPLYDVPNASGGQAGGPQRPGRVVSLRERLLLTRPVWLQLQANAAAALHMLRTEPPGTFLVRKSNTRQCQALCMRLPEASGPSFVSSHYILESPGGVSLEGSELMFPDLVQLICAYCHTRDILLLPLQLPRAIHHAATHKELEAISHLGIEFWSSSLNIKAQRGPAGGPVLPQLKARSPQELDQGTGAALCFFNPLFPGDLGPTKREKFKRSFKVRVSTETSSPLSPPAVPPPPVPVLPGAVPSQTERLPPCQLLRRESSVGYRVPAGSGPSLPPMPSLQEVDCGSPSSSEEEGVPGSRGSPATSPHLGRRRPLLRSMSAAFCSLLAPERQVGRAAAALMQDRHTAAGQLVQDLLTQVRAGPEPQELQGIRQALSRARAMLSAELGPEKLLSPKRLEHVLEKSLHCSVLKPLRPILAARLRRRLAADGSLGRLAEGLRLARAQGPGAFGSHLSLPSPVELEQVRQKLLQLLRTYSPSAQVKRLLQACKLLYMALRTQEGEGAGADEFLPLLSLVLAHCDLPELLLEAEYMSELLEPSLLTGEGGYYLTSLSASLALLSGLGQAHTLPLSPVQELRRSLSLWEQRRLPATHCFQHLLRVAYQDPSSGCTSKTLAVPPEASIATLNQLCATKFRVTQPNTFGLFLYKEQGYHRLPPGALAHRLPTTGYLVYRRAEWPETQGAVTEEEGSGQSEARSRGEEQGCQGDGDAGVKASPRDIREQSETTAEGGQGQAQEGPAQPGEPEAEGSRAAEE
row,Structure (SMILES),inhibition
1,CCOC(=O)N1CCC(c2cc(=O)n(-c3ccccc3)[nH]2)CC1,11.4% (active)
2,Cc1ccccc1-c1nnc(SCC(=O)NCc2ccc3c(c2)OCO3)n1C,0.29%
3,C=CCc1cc(C)ccc1OCCCn1ccnc1,0.39%
4,CCN(CC)CCCNC(=O)c1cn(C)c2ccc(S(=O)(=O)N(C)C3CCCCC3)cc2c1=O,2.19%
5,CCN1CCN(c2cc3nc(C)n(Cc4ccccc4)c(=O)c3cc2NC(=O)c2ccccc2F)CC1,-0.45%
6,CCOC(=O)COc1nc(C)cc(C(F)(F)F)c1C#N,0.37%
7,Cc1nn(-c2ncc(C(F)(F)F)cc2Cl)c(=O)n1-c1ccccc1,7.67% (active)
8,N#Cc1ccccc1NC(=O)COc1c(Br)cc(Br)c2cccnc12,-0.22%
9,CCc1cc2c(NC3CCCC3)ncnc2s1,-2.86%
10,C=CCn1c(SCC(=O)c2c(N)n(C)c(=O)n(C)c2=O)nc2sc(CC)cc2c1=O,-0.41%
11,COc1ccc(-c2cc(C(F)(F)F)n3nc(C(=O)N4CCOCC4)c(Cl)c3n2)cc1,0.58%
12,COc1ccccc1C(CNC(=O)c1ccc(C)c(S(=O)(=O)N2CCCCC2)c1)N(C)C (stereo not given),1.36%
13,CCN(Cc1ccccc1)C(=O)CCS(=O)(=O)c1ccc2c(c1)oc(=O)n2C,-4.23%
14,C[C@@H]1CN([C@@H](C)CO)S(=O)(=O)c2ccc(-c3ccc(C(=O)N(C)C)cc3)cc2O[C@@H]1CN(C)Cc1ccccc1C(=O)O,-1.93%
15,Cc1cnc(C)c(N2CCN(C(=O)C3CCC(=O)N(CCc4cccc(F)c4)C3)CC2)n1 (stereo not given),-0.04%
16,O=c1ccc2c(-c3ccccc3S(=O)(=O)O)c3ccc(O)c(O)c3oc-2c1O,52.3% (active)
17,CN(C)c1ccc(CNC(=O)CN2C(=O)COc3ccc(S(=O)(=O)N4CCCC4)cc32)cc1,2.18%
18,C=CCN1C(=O)c2ccc(C(=O)N3CCC(C(=O)OCC)CC3)cc2C1=O,2.75%
19,C=CCn1c2ccccc2c2nnc(SC(CC)C(=O)Nc3nc(C)c(C(=O)OCC)s3)nc21 (stereo not given),2.82%
20,O=C(O)/C(=C/c1cccnc1)NC(=O)c1ccccc1,-1.66%
21,NC(=O)C[C@@H]1NC(=O)CNC(=O)c2cc([N+](=O)[O-])cc(I)c2NCCC(C(N)=O)NC1=O (stereo not given in full),-0.35%
22,Cn1nc([N+](=O)[O-])nc1Sc1ccc(C(C)(C)C)cc1,-6.46%
23,CCOC(=O)Cc1ncccc1C(=O)Nc1ccc(OC(F)(F)F)cc1,-0.49%
24,OCC(CO)(CO)NCc1ccc(-c2ccccc2)cc1,-1.05%
25,C=C1c2c(Cl)ccc(O)c2C(O)=C2C(=O)[C@]3(O)C(O)=C(C(N)=O)C(=O)[C@@H](N(C)C)[C@@H]3[C@@H](O)C12 (stereo not given in full),20.6% (active)
